Source: PubChem BioAssay
Activity calls are given as the source filed them.

Columns and labels:
[1] = tested on: PRMT1 (protein arginine N-methyltransferase 1); experiment: small molecules binding arginine methyltransferase PRMT1 – biochemical, small-molecule microarray, 635 nm fluorescence, primary screen (AID 1088); settings: higher = more signal;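 further: binding of Prmt1 protein to compounds spotted on small-molecule microarray slides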
[2] = growth effects on S. cerevisiae YJM789 – YJM789 clinical isolate, OD600, 24 h, basal, primary screen (AID 1089); settings: higher = more signal, called active from +8 up or from −8 down;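 further: growth of clinical yeast isolate S. cerevisiae YJM 789 seeded 1000 cells per well; test concentration not given here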
[3] = S. pombe growth modifiers, basal conditions – strain 972, OD600, 24 h, no modulator, primary screen (AID 1090);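 further: basal condition with compound alone and no growth modifier present; test concentration not given here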; settings: S. pombe 972 growth, higher = more signal, called active from +8 up or from −8 down
[4] = budding yeast growth modifiers under rapamycin – strain BY4716, OD600, 96 h, primary screen (AID 1091); further: test concentration not given here; settings: S. cerevisiae BY4716 + rapamycin, higher = more signal, called active from +8 up or from −8 down
[5] = target: Torsin-1A-interacting protein 2 (Homo sapiens) (UniProt Q8NFQ8); experiment: small molecules binding lysate-expressed LULL1 – cell lysate, human LULL1 lysate, 635/667 nm fluorescence, primary screen (AID 1092); settings: small-molecule microarray, hLULL1 lysate binding, 635 nm fluorescence; higher = more signal;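 further: probe is lysate of COS7 cells overexpressing human LULL1; score merges per-feature 667 nm fluorescence with signal-to-noise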
[6] = optical density change of DRC41 E. coli – strain DRC41, OD650, 24 h, E. coli filamentation project, primary screen (AID 1093);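 further: MC1000 strain lacking acrAB efflux and sulA so SOS filamentation is blocked; test concentration not given here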; settings: E. coli DRC41 growth, higher = more signal, called active from +8 up or from −8 down
[7] = probe aLefty2 binding to arrayed compounds – biochemical, biotinylated probe, 635/667 nm fluorescence, primary screen (AID 1094); settings: small-molecule microarray, higher = more signal;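 further: score merges spot fluorescence near 667 nm with spot signal-to-noise ratio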
[8] = tested on: Noggin (protein binding on small-molecule microarray); experiment: small molecules binding Noggin protein – biochemical, 635/667 nm fluorescence, primary screen (AID 1095); settings: 635 nm fluorescence, higher = more signal;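 further: score merges 667 nm feature fluorescence with signal to noise over triplicate slides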
[9] = target: Neurogenic locus notch homolog protein 3 (Homo sapiens) (UniProt Q9UM47); experiment: small molecules binding NOTCH3 protein – biochemical, 635/667 nm fluorescence, primary screen (AID 1096); settings: small-molecule microarray, 635 nm fluorescence, higher = more signal
[10] = probe aEGFR binding to arrayed compounds – biochemical, biotinylated probe, 635/667 nm fluorescence, primary screen (AID 1097); settings: small-molecule microarray, higher = more signal;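 further: probe is a biotinylated anti-EGFR antibody binding compounds printed on slides; score combines fluorescence near 667 nm and signal to noise of each spot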
[11] = tested on: Plasmodium falciparum Sir2 (PF13_0152, Sir2A); experiment: Plasmodium falciparum Sir2A binding compounds – biochemical, small-molecule microarray, 635 nm fluorescence, primary screen (AID 1098); settings: fluorescence 635 nm, higher = more signal;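 further: score merges spot fluorescence intensity with its signal-to-noise ratio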
[12] = probe aDKK1 binding to arrayed compounds – biochemical, biotinylated probe, 635/667 nm fluorescence, primary screen (AID 1099); settings: small-molecule microarray, higher = more signal;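 further: score merges 667nm spot fluorescence with signal to noise across triplicate slides; reference of the scale not given here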
[13] = probe aCHRDL2 binding to arrayed compounds – biochemical, biotinylated probe, 635/667 nm fluorescence, primary screen (AID 1100); settings: small-molecule microarray, higher = more signal
[14] = change in splice reporter luminescence, either direction, cell-based, HEK293, spliceosome inhibition project, primary screen (AID 1101); settings: HEK293 splicing luciferase reporter, 24 h, higher = more signal, called active from +8 up or from −8 down;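 further: HEK293 cells carrying a splicing-competent luciferase reporter gene; test concentration not given here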
[15] = target: Fibroblast growth factor 10 (Homo sapiens) (UniProt O15520); experiment: compounds binding fibroblast growth factor 10 – biochemical, small-molecule microarray, 635 nm fluorescence, primary screen (AID 1102); settings: FGF10 binding, fluorescence 635 nm, higher = more signal
[16] = tested on: glycogen synthase kinase-3 (GSK3A per assay name; protocol says GSK3B); experiment: compounds binding glycogen synthase kinase-3 – biochemical, small-molecule microarray, 635 nm fluorescence, GSK3A, primary screen (AID 1103); settings: fluorescence 635 nm, higher = more signal; further: the record names both GSK3A and GSK3B
[17] = target: Epidermal growth factor receptor (Homo sapiens) (UniProt P00533); experiment: compounds binding epidermal growth factor receptor – biochemical, small-molecule microarray, 635 nm fluorescence, primary screen (AID 1104); settings: EGFR binding, higher = more signal;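 further: score merges 667 nm emission intensity with spot signal to noise over triplicate slides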
[18] = target: Follistatin-related protein 3 (Homo sapiens) (UniProt O95633); experiment: compounds binding follistatin-related protein 3 – biochemical, small-molecule microarray, 635 nm fluorescence, primary screen (AID 1105); settings: FSTL3 binding, higher = more signal;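 further: score merges emission near 667 nm and signal to noise per printed spot across three slides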
[19] = target: Dickkopf-related protein 1 (Homo sapiens) (UniProt O94907); experiment: small molecules binding DKK1 protein – biochemical, small-molecule microarray, 635 nm fluorescence scan, primary screen (AID 1106); settings: higher = more signal;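 further: score merges emission near 667 nm with signal to noise over three replicate slides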
[20] = tested on: Inhibin beta A chain (activin A); experiment: small molecules binding activin A – biochemical, small-molecule microarray, 635 nm fluorescence scan, primary screen (AID 1107); settings: INHBA, higher = more signal;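 further: mouse activin A protein probed at 4.33 µg/mL on printed slides; score merges bound-protein fluorescence near 667 nm with spot signal-to-noise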

Chain of Fibroblast growth factor 10 (Homo sapiens) (O15520 whole entry, looked up): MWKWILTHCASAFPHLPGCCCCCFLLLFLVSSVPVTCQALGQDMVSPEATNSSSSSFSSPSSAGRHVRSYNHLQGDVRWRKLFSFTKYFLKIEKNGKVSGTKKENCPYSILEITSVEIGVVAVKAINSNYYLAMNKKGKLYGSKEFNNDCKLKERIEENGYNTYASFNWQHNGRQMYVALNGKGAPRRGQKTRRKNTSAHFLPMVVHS
Chain of Torsin-1A-interacting protein 2 (Homo sapiens) (Q8NFQ8 whole entry, looked up): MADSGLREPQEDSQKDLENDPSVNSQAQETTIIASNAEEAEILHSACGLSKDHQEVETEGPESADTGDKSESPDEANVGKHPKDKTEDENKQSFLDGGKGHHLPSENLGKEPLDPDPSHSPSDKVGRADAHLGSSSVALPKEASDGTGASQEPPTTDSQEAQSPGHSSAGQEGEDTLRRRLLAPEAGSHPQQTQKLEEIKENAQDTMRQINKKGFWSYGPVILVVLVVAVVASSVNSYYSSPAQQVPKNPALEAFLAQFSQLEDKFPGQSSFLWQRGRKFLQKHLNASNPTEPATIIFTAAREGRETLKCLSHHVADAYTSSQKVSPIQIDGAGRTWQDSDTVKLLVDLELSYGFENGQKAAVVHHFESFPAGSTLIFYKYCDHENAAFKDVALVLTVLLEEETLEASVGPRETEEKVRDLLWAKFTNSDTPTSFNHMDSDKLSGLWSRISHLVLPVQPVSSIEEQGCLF
Chain of Follistatin-related protein 3 (Homo sapiens) (O95633 whole entry, looked up): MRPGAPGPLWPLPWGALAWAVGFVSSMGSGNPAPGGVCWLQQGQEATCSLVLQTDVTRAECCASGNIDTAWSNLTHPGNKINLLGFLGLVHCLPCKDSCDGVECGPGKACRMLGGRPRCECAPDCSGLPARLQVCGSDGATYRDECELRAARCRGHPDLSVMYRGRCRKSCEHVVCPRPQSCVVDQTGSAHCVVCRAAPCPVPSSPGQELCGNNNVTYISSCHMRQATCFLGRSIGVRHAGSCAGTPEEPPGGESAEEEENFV
Chain of Epidermal growth factor receptor (Homo sapiens) (P00533 whole entry, looked up): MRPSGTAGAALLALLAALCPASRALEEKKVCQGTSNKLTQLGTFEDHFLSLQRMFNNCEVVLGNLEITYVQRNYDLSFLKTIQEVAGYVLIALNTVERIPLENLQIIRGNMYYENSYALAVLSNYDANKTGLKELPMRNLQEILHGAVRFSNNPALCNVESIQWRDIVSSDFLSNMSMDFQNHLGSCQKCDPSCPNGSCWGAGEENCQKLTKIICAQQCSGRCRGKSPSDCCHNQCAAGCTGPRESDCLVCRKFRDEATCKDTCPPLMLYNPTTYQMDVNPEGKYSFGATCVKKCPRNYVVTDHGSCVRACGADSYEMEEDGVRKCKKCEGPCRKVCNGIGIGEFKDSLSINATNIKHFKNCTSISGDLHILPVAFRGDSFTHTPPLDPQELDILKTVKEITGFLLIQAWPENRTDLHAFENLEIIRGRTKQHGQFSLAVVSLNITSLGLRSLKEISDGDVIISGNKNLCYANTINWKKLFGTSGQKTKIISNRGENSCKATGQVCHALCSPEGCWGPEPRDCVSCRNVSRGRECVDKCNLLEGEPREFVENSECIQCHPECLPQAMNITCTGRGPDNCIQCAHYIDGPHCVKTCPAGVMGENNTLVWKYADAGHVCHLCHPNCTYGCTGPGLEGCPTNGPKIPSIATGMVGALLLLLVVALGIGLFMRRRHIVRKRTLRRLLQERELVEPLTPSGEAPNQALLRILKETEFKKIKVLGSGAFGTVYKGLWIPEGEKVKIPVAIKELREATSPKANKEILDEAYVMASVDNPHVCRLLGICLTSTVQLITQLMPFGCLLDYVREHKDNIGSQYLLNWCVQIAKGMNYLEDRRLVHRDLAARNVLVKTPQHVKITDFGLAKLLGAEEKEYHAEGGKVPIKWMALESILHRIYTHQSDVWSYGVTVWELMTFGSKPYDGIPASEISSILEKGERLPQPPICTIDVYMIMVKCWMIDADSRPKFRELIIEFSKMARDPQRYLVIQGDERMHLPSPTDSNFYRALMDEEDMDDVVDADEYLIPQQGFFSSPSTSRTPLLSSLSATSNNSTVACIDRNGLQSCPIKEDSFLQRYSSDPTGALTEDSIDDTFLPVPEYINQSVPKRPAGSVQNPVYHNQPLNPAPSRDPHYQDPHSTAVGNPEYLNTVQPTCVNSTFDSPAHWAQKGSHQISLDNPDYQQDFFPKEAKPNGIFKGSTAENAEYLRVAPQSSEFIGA
Chain of Neurogenic locus notch homolog protein 3 (Homo sapiens) (Q9UM47 whole entry, looked up): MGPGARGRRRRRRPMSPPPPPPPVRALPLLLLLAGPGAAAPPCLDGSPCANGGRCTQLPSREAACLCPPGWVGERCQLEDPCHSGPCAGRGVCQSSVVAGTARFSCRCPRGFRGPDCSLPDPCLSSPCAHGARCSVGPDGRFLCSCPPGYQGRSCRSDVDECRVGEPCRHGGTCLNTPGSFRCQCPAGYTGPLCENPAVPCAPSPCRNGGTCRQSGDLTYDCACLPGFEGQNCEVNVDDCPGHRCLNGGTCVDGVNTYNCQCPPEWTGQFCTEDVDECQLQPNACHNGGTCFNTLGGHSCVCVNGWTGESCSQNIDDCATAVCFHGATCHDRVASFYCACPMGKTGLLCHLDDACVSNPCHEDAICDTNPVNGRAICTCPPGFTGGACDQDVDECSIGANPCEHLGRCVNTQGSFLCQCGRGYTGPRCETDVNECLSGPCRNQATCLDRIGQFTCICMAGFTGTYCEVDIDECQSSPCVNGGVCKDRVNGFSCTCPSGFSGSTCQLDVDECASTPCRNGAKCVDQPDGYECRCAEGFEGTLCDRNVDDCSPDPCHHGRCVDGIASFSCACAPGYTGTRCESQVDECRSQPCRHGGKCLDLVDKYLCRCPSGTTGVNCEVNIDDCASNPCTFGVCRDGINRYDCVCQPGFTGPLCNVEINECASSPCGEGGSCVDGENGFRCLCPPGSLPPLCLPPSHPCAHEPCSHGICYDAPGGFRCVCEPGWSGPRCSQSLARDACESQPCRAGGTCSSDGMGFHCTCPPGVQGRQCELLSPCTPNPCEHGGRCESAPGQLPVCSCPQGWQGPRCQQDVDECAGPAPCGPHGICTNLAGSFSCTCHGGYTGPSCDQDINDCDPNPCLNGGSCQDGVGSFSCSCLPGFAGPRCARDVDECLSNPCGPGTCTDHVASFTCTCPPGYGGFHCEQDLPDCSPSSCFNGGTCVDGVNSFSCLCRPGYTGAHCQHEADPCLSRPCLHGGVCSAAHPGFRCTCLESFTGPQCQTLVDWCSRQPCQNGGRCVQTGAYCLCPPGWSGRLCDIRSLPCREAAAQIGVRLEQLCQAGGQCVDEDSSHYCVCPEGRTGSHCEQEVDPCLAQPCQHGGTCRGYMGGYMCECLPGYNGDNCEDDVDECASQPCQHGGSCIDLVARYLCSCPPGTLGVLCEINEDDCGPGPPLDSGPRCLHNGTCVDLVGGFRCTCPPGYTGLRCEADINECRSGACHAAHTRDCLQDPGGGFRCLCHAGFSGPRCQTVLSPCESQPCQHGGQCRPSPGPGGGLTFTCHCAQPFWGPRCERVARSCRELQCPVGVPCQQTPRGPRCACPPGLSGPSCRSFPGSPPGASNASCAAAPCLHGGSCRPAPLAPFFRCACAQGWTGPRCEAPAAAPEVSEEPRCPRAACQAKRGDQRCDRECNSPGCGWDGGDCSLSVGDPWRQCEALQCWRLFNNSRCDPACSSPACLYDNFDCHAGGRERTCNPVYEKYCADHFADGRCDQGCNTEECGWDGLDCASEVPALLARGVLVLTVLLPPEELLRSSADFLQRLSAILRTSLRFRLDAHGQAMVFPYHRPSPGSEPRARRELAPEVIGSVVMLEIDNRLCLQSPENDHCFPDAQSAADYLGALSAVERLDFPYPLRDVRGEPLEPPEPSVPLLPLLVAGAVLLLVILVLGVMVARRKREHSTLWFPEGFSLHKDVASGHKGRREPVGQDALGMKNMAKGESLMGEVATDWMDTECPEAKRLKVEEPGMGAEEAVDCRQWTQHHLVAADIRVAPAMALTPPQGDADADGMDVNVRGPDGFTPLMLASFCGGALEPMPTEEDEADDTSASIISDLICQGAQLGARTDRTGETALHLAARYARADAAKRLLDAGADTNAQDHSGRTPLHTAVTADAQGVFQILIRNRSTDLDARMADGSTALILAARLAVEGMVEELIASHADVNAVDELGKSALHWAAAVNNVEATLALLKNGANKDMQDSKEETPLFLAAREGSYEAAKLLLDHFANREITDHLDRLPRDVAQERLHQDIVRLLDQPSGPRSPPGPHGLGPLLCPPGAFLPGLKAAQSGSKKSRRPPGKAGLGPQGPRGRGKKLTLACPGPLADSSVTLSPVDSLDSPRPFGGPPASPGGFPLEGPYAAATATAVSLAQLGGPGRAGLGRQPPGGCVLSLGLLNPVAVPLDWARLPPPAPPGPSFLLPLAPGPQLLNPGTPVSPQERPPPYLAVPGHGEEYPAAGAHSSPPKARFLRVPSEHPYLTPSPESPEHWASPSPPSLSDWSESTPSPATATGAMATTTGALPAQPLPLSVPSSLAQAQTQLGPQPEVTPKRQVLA
Chain of Dickkopf-related protein 1 (Homo sapiens) (O94907 whole entry, looked up): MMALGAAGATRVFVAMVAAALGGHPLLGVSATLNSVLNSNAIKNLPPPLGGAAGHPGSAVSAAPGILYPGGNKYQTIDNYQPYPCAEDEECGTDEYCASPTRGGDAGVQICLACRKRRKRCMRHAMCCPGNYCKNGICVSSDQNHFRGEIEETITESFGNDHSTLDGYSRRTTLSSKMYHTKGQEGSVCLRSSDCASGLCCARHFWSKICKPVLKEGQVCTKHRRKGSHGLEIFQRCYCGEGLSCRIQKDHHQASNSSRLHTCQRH

Structure (SMILES) | composite z-score [1] | z-score [2] | z-score [3] | z-score [4] | composite z-score [5] | z-score [6] | composite z-score [7] | composite z-score [8] | composite z-score [9] | composite z-score [10] | composite z-score [11] | composite z-score [12] | composite z-score [13] | z-score [14] | composite z-score [15] | composite z-score [16] | composite z-score [17] | composite z-score [18] | composite z-score [19] | composite z-score [20]
C=C(CC1([C@@H](NP(=O)(c2ccccc2)c2ccccc2)[C@H]2C[C@@H]2CCCC)CC1)c1cccc(OC)c1 | -0.155 | 0.557 (inactive) | 0.832 (inactive) | 1.82 (inactive) | 1.66 | -0.768 (inactive) | 0.179 | -0.239 | 0.36 | -0.0563 | -0.167 | 0.91 | 1.15 | -2.52 (inactive) | 0.158 | -0.3 | -0.28 | 0.463 | -1.14 | 1.03
O=C1NC(=O)C2C1C=CC(C(O)c1ccc(F)cc1)N2Nc1ccc(Cl)cc1Cl (stereo not given) | 0.589 | -25.3 (active) | -7.26 (inactive) | -0.0449 (inactive) | 3.02 | -1.3 (inactive) | 0.096 | -0.749 | 0.14 | -0.123 | -0.315 | 0.96 | 1.12 | 1.65 (inactive) | 0.327 | -0.923 | -0.416 | -0.194 | -0.459 | 0.924
CN1C(=O)C2C=CC(C(O)c3ccc(I)cc3)N(N(c3ccccc3)c3ccccc3)C2C1=O (stereo not given) | 0.364 | 0.413 (inactive) | 1.38 (inactive) | 1.45 (inactive) | 0.155 | -1.07 (inactive) | 0.17 | -0.569 | -0.239 | -0.0903 | 0.727 | -0.0078 | 0.914 | 1.19 (inactive) | -0.841 | -0.487 | -0.882 | -0.309 | -0.421 | 1.32
C=CCNC(=O)[C@H]1[C@@H]2C(=O)O[C@@H](c3ccccc3)[C@@H](c3ccccc3)N2[C@@H](c2ccc(O)cc2)[C@]12C(=O)Nc1ccc(C#CCC(C(=O)OC)C(=O)OC)cc12 | 0.526 | 0.357 (inactive) | -0.213 (inactive) | -0.836 (inactive) | 1.13 | 1.44 (inactive) | -0.0478 | 0.614 | -0.112 | -0.102 | -0.147 | 0.199 | 0.599 | -0.0204 (inactive) | 0.727 | 1.04 | -0.195 | 0.339 | 0.415 | 1.08
CC(C)C[C@@H]1NC(=O)[C@H]2C[C@@H](C(=O)O)[C@@H](c3cccc(OCCO)c3)N2C1=O | 0.779 | 0.395 (inactive) | -0.907 (inactive) | -0.529 (inactive) | 2.06 | 0.767 (inactive) | 0.276 | 0.492 | 0.632 | 0.0588 | 0.524 | 0.0083 | 0.677 | 0.256 (inactive) | 0.0039 | 0.969 | 0.193 | 1.2 | 1.11 | 1.19
O=C1O[C@@H](c2ccccc2)[C@@H](c2ccccc2)N2[C@@H](c3ccc(OCCO)cc3)[C@]3(C(=O)Nc4ccc(C#CC5=CCCCC5)cc43)[C@@H](C(=O)Nc3nc4ccccc4s3)[C@H]12 | 1.56 | 2.22 (inactive) | 1.59 (inactive) | 1.57 (inactive) | 1.86 | -0.124 (inactive) | -0.673 | 1.11 | 1.02 | -0.0613 | 1.63 | -0.127 | -1.13 | -0.61 (inactive) | 1.01 | 0.489 | 0.554 | 0.0685 | -0.188 | -0.289
[N-]=[N+]=NCc1ccccc1[C@H]1OC(c2ccc(OCCCO)cc2)=N[C@@]1(Cc1ccccc1N=[N+]=[N-])C(=O)N1CCOCC1 | 1.58 | -0.8 (inactive) | 1.23 (inactive) | 4.53 (inactive) | 3.36 | 0.175 (inactive) | -0.0133 | 0.123 | 1.11 | -0.0031 | 1.02 | 0.596 | 0.828 | -0.1 (inactive) | 0.458 | 1.1 | -0.292 | 0.29 | -0.287 | 0.594
CC(C)N1C(=O)[C@@]2(Cc3ccccc31)c1ccccc1C(=O)N(Cc1ccccc1C(F)(F)F)[C@H]2c1ccc(CO)cc1 | 1.31 | -0.0493 (inactive) | -0.706 (inactive) | -1.81 (inactive) | 2.23 | -0.569 (inactive) | -0.269 | 0.841 | 0.99 | 0.116 | 1.73 | 0.444 | -0.756 | -0.352 (inactive) | 0.178 | 0.366 | 0.0355 | 1.39 | 1.08 | 0.66
CC(C)C[C@H]1NC(=O)CNC(=O)[C@@]23C(=O)N[C@@H](Cc4ccccc4)C2[C@H](C)[C@@]2(C)O[C@H]2C3/C=C/C/C=C\CNC1=O (stereo not given in full) | 1.08 | -0.599 (inactive) | 0.189 (inactive) | -0.612 (inactive) | 0.921 | -0.743 (inactive) | -0.157 | 0.104 | 0.713 | -0.105 | 0.288 | -0.129 | -0.671 | 0.187 (inactive) | 0.749 | 0.407 | 0.181 | 0.811 | 0.267 | 1.48
CC(C)(C)OC(=O)CC[C@]1(C(=O)N2CCOCC2)COC(c2ccc(OCCCO)cc2)=N1 | 0.786 | 1.04 (inactive) | 0.487 (inactive) | 0.911 (inactive) | 3.6 | 1.66 (inactive) | 0.0665 | -0.778 | -0.526 | 0.94 | 1.45 | 0.37 | 0.668 | -0.713 (inactive) | 0.164 | -0.668 | 0.727 | -0.87 | -1.34 | 0.309
